Most compounds without a hit are left out; they make up all but 14% or so of the library.
LmPK inh: LmPK (Leishmania mexicana) enzyme inhibition; actives 0.37% (n = 290,000); purified LmPK, Kinase-Glo ATP luminescence, 1 h; Q27686; Potency, µM (doses to about 57.5 µM), without a hit: at the highest dose activity change, negative = inhibition, usual class: inhibitors; AID 1721; also: potency is read from the fitted curve at half-maximal effect; % is scaled to controls: 0 for no effect and ±100 for the full control effect
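Purified LmPK (0.1 nM) converted ADP (0.1 mM) to ATP with PEP (0.5 mM) in imidazole buffer pH 7.2 with KCl and MgCl2, 1 h at room temperature. ATP was read by Kinase-Glo luminescence; data normalized to uninhibited and no-enzyme controls.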
CHX counter: counter-screen hit for Shiga toxin inhibitors, cycloheximide; max response, %; actives 12% (n = 300,000); cell reporter, cycloheximide protein synthesis inhibition counterscreen; in the data active = max response mostly above about 13%, no sharp cut-off; inactive = mostly below about 14%; also: read at 38.3 µM for the half of the compounds with a filed dose; 0% is about no effect
NS1 inh: inhibitors of influenza NS1 protein function. Potency, µM (titrated, usually from 46.1 µM), for inactives: top-dose activity, positive = more growth. actives 0.4% (n = 270,000). AID 2326; calls by dose curve; also: potency is read from the fitted curve at half-maximal effect; actives are rising curves; nearly all actives have a fitted effect of over 50% in size
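OD600 was taken as the measure of yeast growth restored by compound in an NS1-expressing S. cerevisiae strain. Cells had been washed out of glucose medium and diluted 1:100 into galactose -URA medium, pH 6.0.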
Giardia FBPA inh: blocks Giardia fructose-bisphosphate aldolase activity. A8B2U2. purified Giardia FBPA. Potency, µM (top dose mostly 59.6 µM), inactives show at the highest dose activity, negative = inhibition, actives largely listed as inhibitors. actives 0.71% (n = 290,000). AID 2451; also: potency is read from the fitted curve at half-maximal effect; % is scaled to controls: 0 for no effect and ±100 for the full control effect; nearly all actives have a fitted effect of over 55% in size
Target sequence (A8B2U2 whole entry, looked up): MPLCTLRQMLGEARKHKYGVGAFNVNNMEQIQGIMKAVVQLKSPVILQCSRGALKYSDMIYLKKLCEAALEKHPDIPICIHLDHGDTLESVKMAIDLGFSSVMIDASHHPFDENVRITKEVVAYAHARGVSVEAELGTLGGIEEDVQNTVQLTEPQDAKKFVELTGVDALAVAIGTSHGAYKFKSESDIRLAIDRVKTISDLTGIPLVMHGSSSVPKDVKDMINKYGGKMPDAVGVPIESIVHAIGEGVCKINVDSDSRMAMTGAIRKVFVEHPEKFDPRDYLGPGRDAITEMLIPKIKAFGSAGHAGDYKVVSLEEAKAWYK
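40 nM FBPA preincubated 10 min at RT with compound (up to 57.5 uM final), then substrate plus GAPDH/TPI/NAD/arsenate coupling and diaphorase/resazurin added. Fluorescence read after 20 min at RT, 525/598 nm.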
Shiga inhibitor: blocks Shiga toxin action in Vero cells. Vero cells, Shiga toxin protein synthesis inhibition reporter. inhibition, % at 38.7 µM. actives 9.2% (n = 290,000). AID 2315; in the data active = inhibition mostly above about 28%, no sharp cut-off; inactive = mostly below about 43%; also: 0% is about no effect
Starred values were filed as active, the others as inactive; ? = inconclusive; nt = no result shown; + = active, no number; [ ] = remark or other dose. Unless noted, calls follow the shape of the dose curve; as a rule, active = well fitted curve in the direction sought with a large enough effect; inconclusive = small, poorly fitted or top-dose-only effect, or another doubt; inactive = no such curve, though single readings can be large; an effect the other way counts as inactive or inconclusive.

SMILES	LmPK inh	CHX counter	NS1 inh	Giardia FBPA inh	Shiga inhibitor
Clc1ccc(-c2nnc(N3CCCC3)nn2)cc1	-14.4%	33.6*	-34.1%	-0.5%	145.3*
CSC(N)=NCCC[C@H](N)C(=O)O	nt	nt	0.0%	-0.4%	nt
O=C(Nc1ccccc1)Oc1ccccc1	-2.8%	7.0	1.9%	4.2%	-2.0
CC(C)(C)CN1CCN(CCCc2ccccc2)C(CCO)C1 (stereo not given)	2.0%	-1.7	-6.9%	4.4%	nt
CCC(=O)Nc1ccc(-c2ccc(N3CCN(C)CC3)nn2)cc1	-3.3%	26.2*	9.6%	10.2%	34.7*
Cc1cc(C(=O)N/N=C/c2cccc([N+](=O)[O-])c2)c2ccccc2n1	3.0%	-2.6	1.9%	-19.2%	14.6
O=C(OCCOCCO)c1ccccc1Nc1cccc(C(F)(F)F)c1	nt	nt	nt	-0.5%[21.7 µM]	nt
C=CCNC(=S)N1CCC(C(=O)c2ccc(F)cc2)CC1	-3.3%	0.8	-13.2%	?	3.4
Nc1nnc(-c2ccccc2)s1	0.4%	6.3	-8.4%	-0.6%	10.0
COC(=O)C1=C(C(=O)OC)[C@@H]2N(C)c3ccc(OC)cc3[C@@]23C[C@@H](C(=O)OC)N(S(=O)(=O)c2ccc(C(F)(F)F)cc2)C3=N1	5.5%[11.5 µM]	nt	nt	-4.7%[12.9 µM]	nt
CCCc1ccc(OCc2ccc(C(=O)N/N=C/c3cccnc3)o2)cc1	0.7%	68.4*	-13.2%	nt	109.6*
COc1ccc(C(=O)/C=C/N(C)C)cc1OC	-3.3%	-3.8	-69.4%	-1.6%	2.1
COc1ccccc1CN1CC2(CCN(C(=O)c3cc(C(F)(F)F)cc(C(F)(F)F)c3)CC2)C1	nt	nt	nt	6.6%	nt
CCC(CC)c1nnc(NC(=O)c2ccc3c(c2)OCO3)s1	-5.1%	18.8*	20.9%	-13.9%	61.9*
CC(=Nc1ccc(C)c(C)c1)C1=C(O)CCC1=O	9.9%	61.4*	-2.0%	-0.3%	140.3*
CN(C)c1ccc(C=Nc2ccc(N(C)C)cc2)cc1	-17.5%	35.9*	-9.1%	?	77.6*
CCN(CC)CC(=O)Nc1ccc2c(c1)N(C(=O)CN(CC)CC)c1ccccc1CC2	3.3%	14.3	2.7%	-26.4%	-19.3
CC(C)(C)NC[C@H](O)COc1cccc2c1CCC(=O)N2	nt	nt	nt	-2.4%[21.7 µM]	nt
O=C(Nc1ccc(Cl)cc1)Nc1nc(-c2ccccc2O)cs1	2.7%	16.6	7.6%	-11.6%	19.9*
CCOc1ccc(NC2=C(Cl)C(=O)N(Cc3ccccc3)C2=O)cc1	4.6%	-1.8	9.5%	-3.7%	-8.9
CCc1ccc(OCC(=O)N/N=C\c2ccco2)c([N+](=O)[O-])c1	-2.0%	16.4*	-0.5%	-1.1%	+
O=C(CCCC(=O)N1CCCC1)N1CCCC1	-0.2%	18.9	0.6%	-0.3%	27.1*
COc1cc(N=c2c([N+](=O)[O-])nn(-c3ccc4c(c3)OCCO4)n2O)cc(OC)c1	-1.2%	29.3*	8.4%	?	18.8*
CN(C)CCCOC(=O)c1sc2ccccc2c1Cl	6.5%	39.4*	1.4%	-3.0%	59.4*
COc1ccc(S(=O)(=O)N2CCC(C(=O)N3CCc4ccccc4C3)CC2)cc1Cl	1.8%	28.2*	?	0.8%	23.2
SMILES	LmPK inh	CHX counter	NS1 inh	Giardia FBPA inh	Shiga inhibitor
CCCNC(=O)CCc1cc(C(C)(C)C)c(O)c(C(C)(C)C)c1	0.1%	1.4	3.1%	1.5%	-9.9
Cc1nn(-c2ccccc2)c2sc(-c3nnc(SCC(=O)O)o3)cc12	10.1%	-2.7	1.9%	18.3%	-9.2
COc1ccc(O)c(-c2cc(-c3cccc(Br)c3)n[nH]2)c1	14.6%	31.7*	-149.2%	1.3%	29.1*
C(=N\C(/N=C/c1ccco1)c1ccco1)/c1ccco1	1.9%	8.0	0.5%	-21.3%	28.5
O=C(NCc1ccco1)c1cc(-c2cccs2)nc2ccccc12	4.9%	13.4*	5.2%	1.8%	14.2
COC(=O)C/C=C\[C@@H](C)[C@@H](/C=N\OCC[C@@H]1C=C[C@H](OC(C)=O)[C@H](COC(C)=O)O1)OC	nt	nt	nt	1.3%[12.9 µM]	nt
CC(C)CO/N=C1/C[C@@H](O)[C@@H](O)[C@@H]2[C@@H]3C(=O)N(Cc4ccccc4)C(=O)[C@H]3CC[C@H]12	nt	nt	nt	-0.1%[12.9 µM]	nt
O=C(CCl)Nc1ccc(N=Nc2ccccc2)cc1	1.7%	128.1*	-66.9%	-11.6%	105.7*
CCN(CC(=O)Nc1ccc(NC(C)=O)cc1)C(=O)c1ccc(=O)[nH]c1	-0.1%	-2.5	-1.0%	nt	6.2
N#CCSc1ccsc1C(=O)Nc1ccc(F)cc1	2.2%	21.6*	0.9%	-15.4%	32.1
CCC(=O)Nc1cccc(C(=O)/C=C/c2ccc(F)cc2)c1	-5.6%	17.1*	-61.7%	-7.2%	25.8
COc1ccc(CCNC(=O)c2cc(COc3c(C)cccc3C)on2)c(OC)c1	-6.8%	77.0*	3.5%	0.7%	64.6*
CCOC(=O)c1ccc2nc(C)c(CCC(C)=O)c(Cl)c2c1	-3.3%	38.9*	-19.7%	-2.4%	92.6*
CC(=O)[C@]1(O)CC[C@@H]2[C@H]3C[C@@H](C)C4=CC(=O)CC[C@@]4(C)C3[C@@H](O)C[C@]21C (stereo not given in full)	nt	nt	-2.9%	nt	nt
CNC(=O)c1cc(C(=O)c2ccc(C(F)(F)F)cc2)c[nH]1	0.8%	26.7*	5.5%	12.2%	60.2*
C=C[C@]1(C)C[C@H](OC(=O)CO)[C@]2(C)C3C(=O)CC[C@]3(CC[C@H]2C)[C@H](C)[C@H]1O (stereo not given in full)	nt	nt	-7.7%	nt	nt
NS(=O)(=O)c1ccc(N=Nc2nc3[nH]cnc(=S)c3[nH]2)cc1	nt	nt	7.6%	nt	nt
COc1ccc(CCNC(=O)c2cccc(Br)c2)cc1OC	0.0%	-1.3	0.4%	11.6%	-11.6
Cc1onc(-c2ccc(Cl)cc2Cl)c1-c1csc(N/N=C/c2ccccc2)n1	8.8%	1.1	-4.0%	-0.9%	-1.4
COc1ccc2c(c1)NC(=O)CC(c1ccccc1)=N2	3.6%	37.6*	-11.2%	-0.1%	66.4*
COC(=O)c1ccc(C(=O)N2CCCC(N3CCN(c4ccc(F)cc4)CC3)C2)nc1 (stereo not given)	0.1%	1.1	8.3%	2.9%	1.7
O=C(NCc1ccco1)c1cccc(-c2nnc(-c3ccccc3)o2)c1	-6.5%	21.6*	-63.9%	5.8%	48.7*
COc1cccc(C2c3[nH]c4ccccc4c3C[C@H]3C(=O)N(c4ccccc4C(=O)N4CCC(C(=O)O)CC4)C(=O)N23)c1 (stereo not given in full)	-14.8%	2.3	-13.6%	20.8%	-8.5
O=C(NCCc1ccc(Cl)cc1)c1ccc2ccccc2n1	-5.1%	21.9*	-16.9%	-19.8%	69.8*
Cc1ccccc1NC(=O)Nc1cc(-c2ccccc2)nn1C	1.1%	36.0*	1.5%	5.4%	82.1*
Cc1nnc(NC(=O)c2ccc(F)c(S(=O)(=O)N3CCCCC3)c2)s1	4.3%	-1.7	-17.0%	-4.2%	-4.6
COc1ccc(NC(=O)NC23CC4CC(CC(C4)C2)C3)cc1OC	1.7%	9.2	21.3%	-25.9%	-2.4

High-throughput results: PubChem BioAssay, National Center for Advancing Translational Sciences (NCATS)
